RORg inh: qHTS for inhibitors of ROR gamma transcriptional activity. Drosophila S2 Gal4-RORgamma UAS-luciferase reporter, 20 h. Potency, µM (doses to about 53.6 µM), hits mostly inhibitors. 310,000 compounds, 5.4% hits. AID 2551, 2010; note: nearly all actives have a fitted effect of over 60% in size
Target sequence (P51450 whole entry, looked up, the tested form may be a part): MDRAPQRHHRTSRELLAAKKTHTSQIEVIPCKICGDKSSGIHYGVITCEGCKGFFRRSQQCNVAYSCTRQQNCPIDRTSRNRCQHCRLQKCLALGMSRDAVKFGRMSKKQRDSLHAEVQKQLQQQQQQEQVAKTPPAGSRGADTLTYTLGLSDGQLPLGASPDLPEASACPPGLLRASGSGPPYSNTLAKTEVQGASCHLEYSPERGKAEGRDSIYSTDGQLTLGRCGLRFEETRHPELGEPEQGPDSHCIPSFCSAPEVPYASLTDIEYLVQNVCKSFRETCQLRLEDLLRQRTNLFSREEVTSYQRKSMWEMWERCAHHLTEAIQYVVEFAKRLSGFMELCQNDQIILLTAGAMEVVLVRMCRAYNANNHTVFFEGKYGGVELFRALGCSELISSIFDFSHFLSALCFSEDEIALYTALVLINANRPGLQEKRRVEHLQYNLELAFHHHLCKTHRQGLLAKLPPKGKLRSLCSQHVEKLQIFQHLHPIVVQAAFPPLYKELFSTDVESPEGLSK
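Luminescence from a UAS-regulated Photinus luciferase reporter in stably transfected Drosophila Schneider cells is measured; decreased signal marks ROR gamma inhibition. Fusion expression is induced by 700 uM copper sulfate for 20 hr.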
TDP1 cell noCPT: qHTS for Inhibitors of human tyrosyl-DNA phosphodiesterase 1 (TDP1): qHTS in cells in absence of CPT; 420,000 compounds, 15% hits; DT40 Tdp1-/- hTDP1 cells, no CPT, ATP luminescence, 48 h; Potency, µM (series often up to 46.2 µM), hits mostly inhibitors; note: nearly all actives have a fitted effect of over 55% in size
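A cellular qHTS used chicken DT40 cells lacking endogenous Tdp1 but carrying stably transfected human TDP1. Compounds were applied without camptothecin, and cell growth kinetics were judged by ATP-dependent luminescence after ≥48 hr.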
LDHA block: qHTS assay for inhibitors of human lactate dehydrogenase | L-lactate dehydrogenase A chain (Homo sapiens), P00338 | purified LDHA, NADH/diaphorase-resazurin fluorescence; hits give low values | activity change, % (values are at about 110 or 230 µM) | 480,000 compounds, 0.15% hits | AID 1347041, 2019; in the data active = activity change below about -30%; inconclusive = mostly about -25% to -30%
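LDH5 2 nM; NADH 0.06 mM, pyruvate 0.2 mM; 200 mM Tris pH 7.4, EDTA, Tween-20; 5 min RT. Detection: diaphorase 0.133 mg/mL + resazurin 37 µM, fluorescence ex540/em590 at 0 and 20 min; normalized to enzyme-free and DMSO wells.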
TDP1 cell CPT: qHTS for Inhibitors of human tyrosyl-DNA phosphodiesterase 1 (TDP1): qHTS in cells in presence of CPT; chicken DT40 Tdp1-/-;hTDP1 cells + 20 nM CPT, ATP luminescence, 48 h; Potency, µM (series often up to 46.2 µM), most hits filed as inhibitors; 420,000 compounds, 12% hits; AID 686979, 2013; note: nearly all actives have a fitted effect of over 55% in size
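Chicken DT40 Tdp1-/- cells complemented with human TDP1, 400 cells/well, exposed to compounds plus 20 nM camptothecin for at least 48 h at 37 C; viability read as ATP content by CellTiter-Glo luminescence.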
IL-1B inflam inh: qHTS for Inhibitors of Inflammasome Signaling: IL-1-beta AlphaLISA Primary Screen | THP-1 LPS/ATP IL-1B secretion, AlphaLISA, 16 h; hits give low values | activity change, % at 57.5 µM | 360,000 compounds, 4.7% hits | AID 743279, 2014; in the data active = activity change below about -50%; inconclusive = mostly about -30% to -49%
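THP-1 cells pretreated 1 hr with compounds (up to 57.5 uM final), then stimulated with LPS (250 ng/mL final) plus ATP (1.25 mM final); secreted IL-1B measured by AlphaLISA after 16 hr, decreased signal indicating inhibition.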
VP16 counter: VP16 counterscreen qHTS for inhibitors of ROR gamma transcriptional activity. Potency, µM (series often up to 53.6 µM), most hits filed as inhibitors. Drosophila S2 Gal4-VP16 UAS-luciferase, luminescence, 20 h. 310,000 compounds, 3.5% hits;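 note: Gal4-VP16 expression switched on by copper sulfate through the metallothionein promoter; nearly all actives have a fitted effect of over 50% in size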
Hits are given with their value. An excerpt weighted towards active compounds, which were near 18% of everything screened. Unless noted, calls come from the whole dose curve; as a rule, active = well fitted curve in the direction sought with a large enough effect; inconclusive = small, poorly fitted or top-dose-only effect, or another doubt; inactive = no such curve, though single readings can be large; an effect the other way counts as inactive or inconclusive.

What do the screens show for `Cc1ccc(-c2nc3ccccc3n2C(C(=O)NC(C)(C)C)C2CC2)cc1` (stereo not drawn)?
TDP1 cell noCPT: inconclusive; LDHA block: inactive; TDP1 cell CPT: 21µM; IL-1B inflam inh: inactive

Results for O=C(Cn1nnc2sc(-c3ccccc3)cc2c1=O)Nc1ccccc1 ?
LDHA block: inactive

Results for N#Cc1nc(/C=C/c2cccs2)oc1NC1CC1 ?
LDHA block: inactive

How did COC(=O)CN1C(=O)C(O)(CC(=O)c2ccc(C)cc2)c2ccccc21 (stereo not drawn) do in these assays?
RORg inh: inactive; TDP1 cell noCPT: inactive; LDHA block: inactive; TDP1 cell CPT: inactive; IL-1B inflam inh: inactive; VP16 counter: inactive

What do the screens show for `NC(=S)Nn1c(-c2ccccc2)nc2ccccc2c1=O`?
RORg inh: inactive; TDP1 cell noCPT: inactive; LDHA block: inactive; TDP1 cell CPT: inactive; IL-1B inflam inh: inactive; VP16 counter: inactive

How did Cc1cccc([C@H]2[C@@H]3C=CCC[C@@]3(C)C(=O)N2Cc2ccccc2)c1 do in these assays?
RORg inh: inactive; VP16 counter: inactive

What do the screens show for `Cc1nc(NC2CCCCC2)c2nc(-c3ccccc3)n(C(C)CN(C)C)c2n1` (stereo not drawn)?
RORg inh: 10µM; VP16 counter: inactive

What do the screens show for `O=C(Nc1ncc(Cc2cccc(Cl)c2)s1)c1ccc([N+](=O)[O-])cc1`?
RORg inh: 5µM; TDP1 cell noCPT: 8.2µM; LDHA block: inactive; TDP1 cell CPT: inconclusive; IL-1B inflam inh: inactive; VP16 counter: 2.8µM

What do the screens show for `CCC1CCCCN1S(=O)(=O)c1ccc(C(=O)Nc2nc(-c3ccncc3)cs2)cc1` (stereo not drawn)?
LDHA block: inactive

How did Cn1c(=O)c2c(nc(Cl)n2CC(=O)c2ccc(Br)cc2)n(C)c1=O do in these assays?
LDHA block: inactive

Results for Cc1cc(C)cc(N(C(=O)CNS(=O)(=O)c2ccccc2)C(C(=O)NCc2ccccc2)c2ccc(C)o2)c1 (stereo not drawn) ?
RORg inh: inconclusive; TDP1 cell noCPT: inactive; LDHA block: inactive; TDP1 cell CPT: inactive; IL-1B inflam inh: inactive; VP16 counter: inconclusive

What do the screens show for `O=C(CC12CC3CC(CC(Br)(C3)C1)C2)NC1CCCC(C(F)(F)F)C1` (stereo not drawn)?
LDHA block: inactive

What do the screens show for `COc1cc(NC(=O)c2ccccc2)c(OC)cc1NC(=O)CN1CCOCC1`?
RORg inh: inactive; TDP1 cell noCPT: inconclusive; LDHA block: inactive; TDP1 cell CPT: inactive; IL-1B inflam inh: inconclusive; VP16 counter: inactive

Results for CCn1c(SCc2ccc(F)cc2)nnc1C1CCN(S(=O)(=O)c2ccc(OC)cc2)CC1 ?
RORg inh: inactive; TDP1 cell noCPT: 16µM; LDHA block: inactive; TDP1 cell CPT: inconclusive; IL-1B inflam inh: inactive; VP16 counter: inactive

How did Cc1nc(C)c(C(=O)N/N=C/c2c[nH]c3ccccc23)s1 do in these assays?
RORg inh: inactive; TDP1 cell noCPT: inconclusive; LDHA block: inactive; TDP1 cell CPT: inconclusive; IL-1B inflam inh: inactive; VP16 counter: inactive

What do the screens show for `CCc1nnc(NC(=O)CSc2ncc(-c3ccccc3)n2C)s1`?
RORg inh: 11µM; TDP1 cell noCPT: inactive; LDHA block: inactive; TDP1 cell CPT: inactive; IL-1B inflam inh: inactive; VP16 counter: inconclusive

Results for O=C1CCCC2=C1C(c1ccc(Cl)cc1)C1C(=O)c3ccccc3C1=N2 (stereo not drawn) ?
RORg inh: inactive; TDP1 cell noCPT: inconclusive; LDHA block: inactive; TDP1 cell CPT: inconclusive; IL-1B inflam inh: -54.8; VP16 counter: inactive

What do the screens show for `COC(=O)C[C@H]1C[C@@H]2c3cc(NC(=O)Nc4ccc(F)cc4)ccc3O[C@@H]2[C@@H](CO)O1`?
TDP1 cell noCPT: inactive; LDHA block: inactive; TDP1 cell CPT: inactive; IL-1B inflam inh: inactive

What do the screens show for `CCCCCC(C)NS(=O)(=O)Cc1ccc([N+](=O)[O-])cc1` (stereo not drawn)?
LDHA block: inactive

Results for Cc1csc2nc(-c3ccc(NS(=O)(=O)c4cccc(F)c4)cc3)cn12 ?
TDP1 cell noCPT: 16µM; LDHA block: inactive; TDP1 cell CPT: inconclusive

How did COc1cccc(NS(=O)(=O)c2ccc3[nH]cc(C(=O)NC4CCCCC4)c(=O)c3c2)c1 do in these assays?
TDP1 cell noCPT: 18µM; LDHA block: inactive; TDP1 cell CPT: 18µM

What do the screens show for `C=CC[C@@H](CC(=O)N[C@@H](CO)Cc1ccccc1)C(=O)N[C@@H](COC(=O)[C@@H](CC=C)Cc1ccc(F)cc1)Cc1c[nH]c2ccccc12`?
TDP1 cell noCPT: 20.6µM; LDHA block: inactive; TDP1 cell CPT: 16.4µM; IL-1B inflam inh: -50.7

Results for COc1ccc(-c2cn(CCc3c[nH]c4ccccc34)nn2)cc1 ?
RORg inh: inconclusive; TDP1 cell noCPT: 10µM; LDHA block: inactive; TDP1 cell CPT: 11.2µM; IL-1B inflam inh: inactive; VP16 counter: inactive

What do the screens show for `Cc1ccc(CNc2nc3c(c(=O)n(C)c(=O)n3C)n2Cc2cccc3ccccc23)cc1`?
LDHA block: inactive

How did Cc1ccc(S(=O)(=O)NCC(=O)OCc2cc(=O)oc3c(C)c(C)ccc23)cc1 do in these assays?
LDHA block: inactive

Results for CC(C)Cn1c(N)c(C(=O)COC(=O)C2CCCCC2)c(=O)n(C)c1=O ?
RORg inh: inconclusive; TDP1 cell noCPT: 18µM; LDHA block: inactive; TDP1 cell CPT: 16µM; IL-1B inflam inh: inactive; VP16 counter: inactive

How did c1ccc(-n2ncc3c(N4CCN(CCOc5cccc6ccccc56)CC4)ncnc32)cc1 do in these assays?
RORg inh: inactive; TDP1 cell noCPT: 26µM; LDHA block: inactive; TDP1 cell CPT: 16µM; IL-1B inflam inh: inactive; VP16 counter: inactive

What do the screens show for `Cc1ccc(CNC(=S)NC(C)C(C)(C)C)cc1` (stereo not drawn)?
LDHA block: inactive

Results for Cc1ccc(Cl)cc1N(CC(=O)N1CCCC1)S(=O)(=O)c1ccccc1 ?
LDHA block: inactive

What do the screens show for `COc1ccc(-c2ccc(C(=O)Nc3ccc4c(c3)OCO4)c3occc23)c(C)c1`?
TDP1 cell noCPT: inconclusive; LDHA block: inactive; TDP1 cell CPT: inconclusive; IL-1B inflam inh: inconclusive

How did Cc1ccc(Nc2nnc(SCC(=O)Nc3cccc(S(=O)(=O)N4CCCCC4)c3)s2)cc1 do in these assays?
RORg inh: inconclusive; TDP1 cell noCPT: 18.4µM; LDHA block: inactive; TDP1 cell CPT: inconclusive; IL-1B inflam inh: inactive; VP16 counter: inactive

Results for Cc1ccccc1Cn1ccc(NC(=O)c2nn3cccnc3c2Cl)n1 ?
RORg inh: inactive; TDP1 cell noCPT: inconclusive; LDHA block: inactive; TDP1 cell CPT: 21µM; IL-1B inflam inh: inactive; VP16 counter: inactive

How did COc1ccc(S(=O)(=O)NCC(c2ccc3c(c2)OCO3)N2CCN(c3ccccc3)CC2)cc1 (stereo not drawn) do in these assays?
TDP1 cell noCPT: 23.1µM; LDHA block: inactive; TDP1 cell CPT: inconclusive; IL-1B inflam inh: inconclusive

What do the screens show for `COc1ccc(CNC(=O)C(C)Sc2nc3cc(Cl)ccc3n2C)cc1` (stereo not drawn)?
LDHA block: inactive

Results for O=C(CN1CCN(c2cccc(Cl)c2)CC1)NC1CCCc2ccccc21 (stereo not drawn) ?
RORg inh: inactive; TDP1 cell noCPT: inconclusive; LDHA block: inactive; TDP1 cell CPT: inconclusive; IL-1B inflam inh: -73; VP16 counter: inactive

Source: PubChem BioAssay
